Assay outcomes (PubChem BioAssay)
Ba/F3 V617F tox: reduce viability of Ba/F3 cells dependent on JAK2V617F | Ba/F3 EpoR-JAK2V617F viability, ATP luminescence | inhibition, % at 5.6 µM | hit rate 1.1% among 220,000;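 active = inhibition above the campaign mean plus 3 SD over all tested compounds, cut at about 24% in these data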;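 also: cytokine-independent growth of Ba/F3 cells driven by EpoR plus mutant JAK2; 0% = DMSO-treated cells and 100% = JAK inhibitor I control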
IEC-6 cytotox: counter-screen for KLF5 inhibitors: cytotoxicity in IEC-6 cells; inhibition, % at 5 µM; IEC-6 cytotoxicity, luminescence viability; hit rate 0.78% among 290,000; AID 1825; in the data active = inhibition above about 22%;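 also: 0% = plate median of test compound wells and 100% = cytotoxic reference compound wells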
APP transl inh: APP translation inhibition; SH-SY5Y APP 5'UTR-luciferase reporter, luminescence; hit rate 0.82% among 190,000; inhibition, % at 2 µM;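 active = inhibition above a set limit, derived from the sample mean plus 3 SD, cut at about 45% in these data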
BaF3 parental: reduces parental Ba/F3 cell viability, JAK2V617F counter-screen | CellTiter-Glo ATP luminescence | AID 1486 | inhibition, % at 5.6 µM | hit rate 1.1% among 220,000;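 active = inhibition above a per-campaign cutoff, the mean inhibition of all tested compounds plus 3 SD, cut at about 27% in these data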;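 also: 0% = DMSO wells and 100% = JAK Inhibitor I control wells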
aSyn UTR inh: MLPCN primary screen, SNCA 5' untranslated region. alpha-synuclein 5'UTR reporter, inhibitor activity. inhibition, % (tested at 7.5 µM). hit rate 0.82% among 300,000. AID 1813; in the data active = inhibition above about 60%;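 also: H4 neuroglioblastoma cells stably carrying SNCA 5'UTR luciferase fusion; 0% = DMSO wells and 100% = positive control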
KLF5 inhibitor: suppresses KLF5 promoter-driven expression; DLD-1 KLF5 promoter-luciferase reporter, luminescence; AID 1700; hit rate 0.23% among 290,000; inhibition, % at 5 µM;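 active = inhibition above a per-plate limit of that plate's mean compound inhibition plus 3 SD, cut at about 60% in these data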;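 also: 0% = DMSO wells and 100% = LY294002 at 200 µM; higher means less KLF5 promoter-driven luciferase light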
An asterisk follows results filed as active; · = no result shown. Only some compounds are listed: those with a hit (about 2.2% of all), similar ones and a draw of the others.

SMILES	Ba/F3 V617F tox	IEC-6 cytotox	APP transl inh	BaF3 parental	aSyn UTR inh	KLF5 inhibitor
CCc1ccc(CC2S/C(=C(\C#N)C(C)=O)NC2=O)cc1 (stereo unspecified)	-3.8	70.1*	6.1	0.4	19.7	-5.7
CCOC(=O)c1c(CSc2ccc(CC)cc2)oc2ccc(O)c(CN(C)C)c12	·	6.2	·	·	65.6*	-25.0
Cc1ccc(O)c(N=NC2=C(O)CC(C)(C)CC2=O)c1	10.1	-3.7	35.5	3.8	64.8*	-57.9
O=C1C(Cl)=C(Nc2ccccc2)C(=O)c2ccccc21	-2.0	-3.2	95.7*	4.3	-190.1	-19.8
COC(=O)Cc1n[nH]c(=S)[nH]c1=O	-1.7	-5.9	49.6*	4.4	3.3	-10.5
Cc1ccc(CN2C(=O)/C(=C\c3ccc(C(=O)NCc4cccnc4)cc3)Oc3ccccc32)cc1	-4.4	-0.4	71.7*	-2.2	101.5*	-14.4
O=C(Nc1nccs1)c1cn2ccccc2n1	6.5	6.6	·	6.3	64.7*	-30.8
CC1CCC/C(=N/Nc2ccc([N+](=O)[O-])cc2[N+](=O)[O-])C1 (stereo unspecified)	-0.4	-2.4	79.4*	5.5	6.7	-30.3
C[C@@H]1CCC2[C@](C)(CO)[C@@H](O)CC[C@]2(C)[C@@]12C[C@](CO)(CC(=O)O)CO2 (stereo partly specified)	·	-2.6	·	·	6.4	-6.2
O=C(Oc1c(-c2ccccc2)c(=O)n2c3c(cccc13)CC2)c1cccc([N+](=O)[O-])c1	-1.9	-0.6	·	-4.8	77.3*	-3.1
COC(=O)C1=CN(c2ccc(OC)cc2)C=C(C(=O)OC)C1c1cc(OC)c(OC)cc1OC	·	-3.1	·	·	7.7	4.5
Nc1c(N2CCCCC2)c2ccccc2oc1=O	-1.1	-6.1	-9.8	3.2	-27.3	-26.8
CC(=O)N1CCN(c2ccc(NC(=O)c3ccc4c(c3)OCO4)cc2)CC1	-2.6	-1.1	8.0	1.6	6.3	-12.7
CCOC(=O)c1c(-c2ccccc2)oc2cc(CN(C)C)c(O)c(CN(C)C)c12	-1.1	4.0	53.2*	2.0	56.1	-16.6
CCc1cccc(C)c1NC(=S)N(Cc1cccnc1)Cc1ccco1	2.0	4.2	5.7	1.5	8.2	-17.6
Cc1nc(C)c(NC(=O)OC(C)C)cc1NC(=O)OC(C)C	0.2	-4.2	2.0	7.1	13.6	-38.6
Cc1sc2ncnc(Sc3nnnn3-c3ccccc3)c2c1C	-2.3	1.8	5.3	3.8	-33.4	-20.4
O=C(CCNS(=O)(=O)c1ccccc1)N1CCN(c2ccccc2F)CC1	·	-2.3	·	·	4.7	-13.8
COc1ccc(-c2c[n+](CC(=O)OC3CC(C)CCC3C(C)C)c3n2CCC3)cc1 (stereo unspecified)	99.2*	12.8	1.5	81.5*	-19.9	22.1
O=c1cc(O)c2ccccc2n1Cc1ccccc1F	-2.1	-1.8	-10.7	3.3	-8.0	-40.2
C=CCNC(=O)c1c[nH]c2ccc(S(=O)(=O)N(C)c3ccc(OCC)cc3)cc2c1=O	·	3.0	·	·	-3.2	-27.8
O=C(/C=C/Nc1ccccc1Br)c1ccccn1	3.2	2.6	15.7	8.2	114.3*	22.4
COc1ccc(N2CCN(Cc3cc(=O)oc4cc(-c5ccccc5)c(O)cc34)CC2)cc1	0.8	-1.6	30.6	6.0	73.1*	2.5
Cc1cc(NC(=O)Nc2cccc([N+](=O)[O-])c2)no1	0.0	3.6	-7.9	89.7*	-49.7	-44.8
CC(=O)c1sc(NC(=O)C2COc3ccccc3O2)nc1C (stereo unspecified)	-1.8	0.4	-132.2	0.7	61.8*	-37.7
SMILES	Ba/F3 V617F tox	IEC-6 cytotox	APP transl inh	BaF3 parental	aSyn UTR inh	KLF5 inhibitor
O=C(c1cc([N+](=O)[O-])ccc1N1CCCCC1)N1CCc2ccccc21	2.8	-3.4	41.7	7.3	81.2*	-7.5
Cc1ccc(-c2c[n+]3c(n2-c2ccccc2)SCC3)cc1	79.1*	11.4	·	64.3*	1.1	0.4
CCN1CCN(Cc2ccc(NC(=O)c3ccc(C)c(NC(=O)c4ccno4)c3)cc2C(F)(F)F)CC1	·	·	·	·	67.1*	·
Cc1ccc(CCN2CC(C(=O)NC(C)C)CC2=O)cc1 (stereo unspecified)	·	-1.8	·	·	-0.4	-39.5
COc1ccccc1CNC(=O)CN(C)S(=O)(=O)c1ccc(Br)s1	·	1.1	·	·	-9.9	-6.8
CCN1C(=S)N[C@@H](c2cccs2)C(C(=O)OC)=C1C	·	1.0	·	·	33.1	-0.8
O=C1OCCC1Sc1nnc(-c2ccc(Cl)cc2Cl)o1 (stereo unspecified)	1.9	4.4	·	-1.6	89.5*	31.2
COc1ccc(Nc2cc3n(c(=O)n2)CCc2cc(OC)c(OC)cc2-3)c(C)c1	·	6.2	·	·	80.1*	-6.7
O=C(NCc1ccccc1F)C1CCCN1C(=O)Nc1ccc(F)cc1 (stereo unspecified)	·	1.2	·	·	2.5	-33.4
COc1ccc(CNC(=O)c2ccc(S(=O)(=O)N3CCCC3)cc2)cc1OC	-0.2	-7.7	51.9*	4.9	5.0	-9.6
C/C(=N\NC(=O)COc1ccccc1-c1ccccc1)c1cccnc1	-1.3	7.5	16.1	0.6	18.9	7.7
C/C(=N\NC(=O)Cc1c(Cl)cccc1Cl)c1cccnc1	·	7.5	·	·	-8.3	-52.6
CC1=C(C#N)C(c2cccnc2)C2=C(N1)c1ccccc1C2=O (stereo unspecified)	-0.6	2.7	-4.0	2.0	-8.7	-38.1
Cc1ccc(NS(=O)(=O)c2ccc(C(=O)N3CCCC(C(F)(F)F)C3)cc2)cc1 (stereo unspecified)	·	·	·	·	-8.9	·
O=C(OCc1cnc(Cl)s1)c1ccccc1Cl	0.9	-15.0	-7.7	8.0	-19.4	-23.7
N#CC(c1ccc(Cl)cc1)c1cccc(Cl)n1 (stereo unspecified)	-2.7	-2.6	27.6	48.1*	6.3	-7.3
O=C(Nc1cccc(-c2cn3cccnc3n2)c1)c1ccc(Br)o1	3.8	3.5	53.9*	5.7	-50.2	-24.4
O=C(CSc1ccccc1)Nc1ccc2c(c1)OCCO2	·	-2.5	·	·	-63.5	-151.1
O=C(O)c1ccc2c(c1)C(=O)N(CCc1c[nH]c3ccccc13)C2=O	·	3.4	·	·	-61.1	-150.8
COc1ccc(OCC(=O)NNC(=O)c2cccc(S(=O)(=O)N(C)C)c2)cc1	-3.7	-7.2	50.5*	0.6	7.0	12.1
Cn1c(CNC(=O)OC(C)(C)C)nnc1SCC(=O)N1CCOCC1	-0.1	-1.7	·	-2.0	-2.9	12.2
O=c1oc2ccccc2cc1-c1cn2cccnc2n1	-1.6	-1.0	-54.9	12.3	-65.4	-204.9
Nc1ccc(-c2nc3cc(N)ccc3o2)cc1	·	-7.7	·	·	-52.1	-87.6
Cc1ccc(C)c(-c2nc3cc(N)ccc3o2)c1	5.3	3.2	21.9	11.7	62.9*	-63.0
CCCCN1/C(=C/c2cccc[n+]2C)Sc2cc(NC(C)=O)ccc21	·	-4.0	·	·	-4.8	-25.5
Cc1ccc(NC(=O)Nc2ccon2)cc1	·	0.1	·	·	-101.6	-82.2
CN1/C(=C\C(=O)C[n+]2ccc3ccccc3c2)C(C)(C)c2ccccc21	41.2*	2.2	-19.6	42.0*	-30.7	21.7
O=[N+]([O-])c1cc(CN2CCOCC2)c2cccnc2c1O	4.7	-6.3	5.2	7.8	·	-1.1
